# Several values for one entry are separate records, joined by “and”; a condition that tells them apart may be missing. Equal values may be shown once. About 79,000 compounds went through this panel and 15% of them were active in at least one assay; those are over-represented in the sample as a whole. More than one record can exist for a structure, and the calls need not agree. Activity calls are given as the source filed them. Rule as the data show it: active = growth inhibition above about 70%; inactive = the rest.
# Columns and labels:
# [1] = NCI Yeast Anticancer Drug Screen. Data for the rad50 strain (AID 155);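 also: 0% = growth of vehicle-only cultures of the same strain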; details: S. cerevisiae rad50 strain growth inhibition, stronger effect = higher value
# How it was run: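 A DNA repair-deficient yeast mutant serves as the test organism; compound-induced growth inhibition is calculated against vehicle-treated cells.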
# [2] = NCI Yeast Anticancer Drug Screen. Data for the mec2-1 strain (AID 157); details: S. cerevisiae mec2-1 strain, stronger effect = higher value
# How it was run: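 Growth inhibition is read against vehicle-treated controls after compound exposure of the mec2-1 yeast strain, which is defective in DNA damage repair or cell cycle control.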
# [3] = NCI Yeast Anticancer Drug Screen. Data for the sgs1 mgt1 strain (AID 161);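 also: 0% = growth of cultures given vehicle only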; details: S. cerevisiae sgs1 mgt1 strain, stronger effect = higher value
# How it was run: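 This yeast growth screen uses a strain with defined DNA-repair lesions; compound-treated growth is compared with vehicle-treated growth.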
# [4] = NCI Yeast Anticancer Drug Screen. Data for the cln2 rad14 strain (AID 165);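 also: 0% = growth equal to vehicle treated cultures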; details: S. cerevisiae cln2 rad14 strain, stronger effect = higher value
# How it was run: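 Growth inhibition, relative to vehicle-treated controls, is the read-out. The test organism is a yeast strain with defined genetic alterations, cln2 rad14.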
# [5] = NCI Yeast Anticancer Drug Screen. Data for the bub3 strain (AID 167); details: S. cerevisiae bub3 mutant strain, stronger effect = higher value
# How it was run: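 Inhibition values come from growth of compound-treated mutant yeast normalised to vehicle-treated controls.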
# [6] = NCI Yeast Anticancer Drug Screen. Data for the mlh1 rad18 strain (AID 175); details: S. cerevisiae mlh1 rad18 strain growth inhibition, stronger effect = higher value
# How it was run: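 Cells of a genetically altered yeast strain, deficient in DNA damage repair, were treated with compound. Their growth was then compared with that of vehicle-treated cultures to give inhibition.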
# [7] = at 5.0 µM (retest, dose inferred, filed as 0.5)
# [8] = at 50.0 µM (retest, dose inferred, filed as 5.0)
Structure (SMILES),"growth inhibition [1, 7]","growth inhibition [1, 8]",growth inhibition ([1]; at 50.0 µM),"growth inhibition [2, 7]","growth inhibition [2, 8]",growth inhibition ([2]; at 50.0 µM),"growth inhibition [3, 7]","growth inhibition [3, 8]",growth inhibition ([3]; at 50.0 µM),"growth inhibition [4, 7]","growth inhibition [4, 8]",growth inhibition ([4]; at 50.0 µM),"growth inhibition [5, 7]","growth inhibition [5, 8]",growth inhibition ([5]; at 50.0 µM),"growth inhibition [6, 7]","growth inhibition [6, 8]",growth inhibition ([6]; at 50.0 µM)
COC(=O)C1=COC(C)C2C[n+]3ccc4c([nH]c5ccccc54)c3CC12 (centres undefined),23% (inactive),25% (inactive),-11.6% (inactive) and 6.35% (inactive),22% (inactive),25% (inactive),-34% (inactive) and 31.9% (inactive),17% (inactive),38% (inactive),-11.2% (inactive) and 17.6% (inactive),21% (inactive),30% (inactive),-8.3% (inactive) and -15.8% (inactive),22% (inactive),35% (inactive),-31.1% (inactive) and 38.2% (inactive),23% (inactive),39% (inactive),-18.1% (inactive) and 43.3% (inactive)
CC1=NC(=Cc2ccc([N+](=O)[O-])cc2)C(=O)N1n1c(-c2ccccc2)nc2ccccc2c1=O,3% (inactive),1% (inactive),48.9% (inactive),-13% (inactive),0% (inactive),63.8% (inactive),5% (inactive),7% (inactive),45.3% (inactive),13% (inactive),11% (inactive),77% (active),-15% (inactive),-2% (inactive),68% (inactive),11% (inactive),1% (inactive),62.8% (inactive)
Cc1c(-c2ccccc2)ccnc1/C=N/NC(N)=S,29% (inactive),42% (inactive),48.1% (inactive),9% (inactive),53% (inactive),79% (active),43% (inactive),58% (inactive),65.7% (inactive),39% (inactive),39% (inactive),54.4% (inactive),49% (inactive),45% (inactive),80.7% (active),18% (inactive),36% (inactive),82% (active)
CC(C)c1ccc(C=Nc2ccc(SSc3ccc(N=Cc4ccc(C(C)C)cc4)cc3)cc2)cc1,44% (inactive),-7% (inactive),73.7% (active),26% (inactive),1% (inactive),49.4% (inactive),57% (inactive),-5% (inactive),57.6% (inactive),5% (inactive),-13% (inactive),12.2% (inactive),13% (inactive),1% (inactive),66.9% (inactive),25% (inactive),-11% (inactive),76.4% (active)
CCOc1ccc(NC(=O)/C(=C\c2ccc(C)cc2)C(C)=O)cc1,-17% (inactive),-1% (inactive),-32% (inactive) and 8.1% (inactive),-2% (inactive),-3% (inactive),-2.3% (inactive) and -25.1% (inactive),9% (inactive),-4% (inactive),2.9% (inactive) and 3.65% (inactive),-6% (inactive),5% (inactive),-24.8% (inactive) and -8.15% (inactive),-3% (inactive),-5% (inactive),-2.4% (inactive) and -19.2% (inactive),-3% (inactive),-5% (inactive),6% (inactive) and 0.5% (inactive)
CCCCCCCCCCCCc1ccc(S(=O)(=O)O)cc1.[Cu+2],-6% (inactive),88% (active),90.3% (active),14% (inactive),70% (active),64.9% (inactive),6% (inactive),97% (active),41.2% (inactive),2% (inactive),81% (active),17.3% (inactive),-9% (inactive),82% (active),43.8% (inactive),15% (inactive),93% (active),66% (inactive)
CC(=O)NC1C(O)OC(CO)C(OC2OC(CO)C(O)C(O)C2NC(=O)NCCCCCCNC(=O)n2cc(F)c(=O)[nH]c2=O)C1O (centres undefined),3% (inactive) and 85% (active),58% (inactive) and 98% (active),43.1% (inactive) and 91.9% (active),-5% (inactive) and 78% (active),70% (active) and 99% (active),72.2% (active) and 93.5% (active),7% (inactive) and 93% (active),81% (active) and 98% (active),78.8% (active) and 88.5% (active),8% (inactive) and 52% (inactive),20% (inactive) and 98% (active),24.8% (inactive) and 63.7% (inactive),5% (inactive) and 46% (inactive),19% (inactive) and 99% (active),25.2% (inactive) and 75.5% (active),4% (inactive) and 87% (active),48% (inactive) and 98% (active),37% (inactive) and 86.8% (active)
CCOC(=O)C1=C(C(=O)c2ccc(C)cc2)C(c2cccc([N+](=O)[O-])c2)C(C(=O)c2ccc(C)cc2)=C(C(=O)OCC)N1,4% (inactive),55% (inactive),60.6% (inactive),3% (inactive),69% (inactive),78% (active),8% (inactive),47% (inactive),61.1% (inactive),-3% (inactive),2% (inactive),19.3% (inactive),2% (inactive),61% (inactive),76.2% (active),0% (inactive),-17% (inactive),78.9% (active)

# — PubChem BioAssay (NCI)
